Experimental data from PubChem BioAssay (NCI).
The panel holds about 79,000 compounds, 15% with a hit somewhere; the sample as a whole holds those more often. Unmarked numbers belong to inactive results. Calls of active or inactive are those of the source. No stated cut-off is given here; in the data, active means growth inhibition above about 70%; inactive means the rest.

What was measured:
[1] = NCI Yeast Anticancer Drug Screen. Data for the rad52 strain (AID 147);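 further: 0% = growth of vehicle-treated control cultures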; details: S. cerevisiae rad52 mutant growth inhibition, hits give high values
Method in brief: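 Vehicle-treated cultures served as the reference for growth inhibition of compound-exposed yeast bearing a DNA repair mutation.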

[2] = NCI Yeast Anticancer Drug Screen. Data for the wt1 strain (AID 149);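 further: 0% = growth of vehicle-treated wt1 cultures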; details: S. cerevisiae wt1 strain (SPY 50644) growth inhibition, hits give high values
Method in brief: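 Measured: growth of wt1 yeast under compound versus vehicle treatment, reported as inhibition.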

[3] = NCI Yeast Anticancer Drug Screen. Data for the rad50EPP+ strain (AID 151);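 further: 0% = growth of vehicle-treated control cultures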; details: S. cerevisiae rad50 mutant strain, hits give high values
Method in brief: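 In this screen, rad50EPP+ yeast were exposed to compounds. Growth inhibition was scored against vehicle-treated controls.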

[4] = NCI Yeast Anticancer Drug Screen. Data for the mgt1 strain (AID 153); details: S. cerevisiae mgt1 mutant growth inhibition, hits give high values
Method in brief: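 mgt1 strain exposed; growth vs vehicle control recorded as inhibition.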

[5] = NCI Yeast Anticancer Drug Screen. Data for the rad50 strain (AID 155);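 further: 0% = growth of vehicle-only cultures of the same strain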; details: S. cerevisiae rad50 strain growth inhibition, hits give high values
Method in brief: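 Growth of the mutant yeast was measured after compound exposure and referenced to vehicle-treated cultures.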

[6] = NCI Yeast Anticancer Drug Screen. Data for the mec2-1 strain (AID 157); details: S. cerevisiae mec2-1 strain, hits give high values
Method in brief: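 Vehicle-treated cultures served as reference for growth inhibition of compound-exposed mec2-1 yeast.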

[7] = NCI Yeast Anticancer Drug Screen. Data for the rad14 strain (AID 159);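 further: 0% = growth of vehicle-treated control cultures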; details: S. cerevisiae rad14 strain growth inhibition, hits give high values
Method in brief: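 Here, inhibition of yeast growth was measured after compound exposure, using a strain with a genetic defect in DNA damage repair and vehicle-treated cultures as the reference.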

[8] = NCI Yeast Anticancer Drug Screen. Data for the sgs1 mgt1 strain (AID 161);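 further: 0% = growth of cultures given vehicle only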; details: S. cerevisiae sgs1 mgt1 strain, hits give high values
Method in brief: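 Genetically altered yeast, compound exposure, growth inhibition relative to vehicle.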

[9] = NCI Yeast Anticancer Drug Screen. Data for the CLN2oe strain (AID 163);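 further: 0% = growth of vehicle-only control cultures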; details: S. cerevisiae CLN2oe strain, hits give high values
Method in brief: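 Inhibition relative to vehicle-treated yeast is reported. Cells: strain with genetic alteration in cell-cycle control, grown with compound.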

[10] = NCI Yeast Anticancer Drug Screen. Data for the cln2 rad14 strain (AID 165);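 further: 0% = growth equal to vehicle treated cultures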; details: S. cerevisiae cln2 rad14 strain, hits give high values
Method in brief: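 Each compound was tested on cln2 rad14 yeast. Inhibition of growth was calculated against vehicle-exposed controls.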

[11] = NCI Yeast Anticancer Drug Screen. Data for the bub3 strain (AID 167); details: S. cerevisiae bub3 mutant strain, hits give high values
Method in brief: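 Whole-cell yeast assay. The mutant strain was incubated with compounds, and growth inhibition was determined by comparison with vehicle-treated cells.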

[12] = NCI Yeast Anticancer Drug Screen. Data for the wt2 strain (AID 169);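 further: 0% = growth of vehicle-treated yeast cultures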; details: S. cerevisiae wt2 strain growth inhibition, hits give high values
Method in brief: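 Inhibition of yeast growth was determined after compound treatment, normalised to controls receiving only vehicle.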

[13] = NCI Yeast Anticancer Drug Screen. Data for the mlh1 strain (AID 171);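 further: 0% = growth of vehicle-treated control cultures of the same strain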; details: S. cerevisiae mlh1 strain growth inhibition, hits give high values
Method in brief: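 Vehicle-normalised growth inhibition of a repair- or checkpoint-altered yeast strain following compound treatment.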

[14] = NCI Yeast Anticancer Drug Screen. Data for the sgs1 strain (AID 173);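 further: 0% = growth of vehicle-only control cultures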; details: S. cerevisiae sgs1 mutant, hits give high values
Method in brief: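 Screen format: yeast with repair or checkpoint alterations, compound exposure, growth read relative to vehicle.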

[15] = NCI Yeast Anticancer Drug Screen. Data for the mlh1 rad18 strain (AID 175); details: S. cerevisiae mlh1 rad18 strain growth inhibition, hits give high values
Method in brief: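 Vehicle-treated cultures served as the reference for growth inhibition in a yeast strain carrying DNA damage repair alterations exposed to each compound.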

[16] = NCI Yeast Anticancer Drug Screen. Data for the rad18 strain (AID 177); details: S. cerevisiae rad18 mutant growth inhibition, hits give high values
Method in brief: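 Test articles were incubated with altered yeast defective in DNA damage repair. Results are given as inhibition of growth versus vehicle.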

[17] = at 5.0 µM (retest, dose inferred, filed as 0.5)
[18] = at 50.0 µM (retest, dose inferred, filed as 5.0)

Q: What does the source list for `CCC1(O)C(=O)OCc2c1cc1n(c2=O)Cc2cc3c(N)cccc3nc2-1` (stereo not drawn)?
A: growth inhibition ([1]; at 1.2 µM): -21%; growth inhibition ([1]; at 3.7 µM): 31%; growth inhibition ([1]; at 11.0 µM): 53%; growth inhibition ([1]; at 33.0 µM): 57%; growth inhibition ([1]; at 100.0 µM): 54%; growth inhibition ([2]; at 1.2 µM): -22%; growth inhibition ([2]; at 3.7 µM): -14%; growth inhibition ([2]; at 11.0 µM): -26%; growth inhibition ([2]; at 33.0 µM): -24%; growth inhibition ([2]; at 100.0 µM): -16%; growth inhibition ([3]; at 1.2 µM): -12%; growth inhibition ([3]; at 3.7 µM): 7%; growth inhibition ([3]; at 11.0 µM): -8%; growth inhibition ([3]; at 33.0 µM): 10%; growth inhibition ([3]; at 100.0 µM): -8%; growth inhibition ([4]; at 1.2 µM): -12%; growth inhibition ([4]; at 3.7 µM): -15%; growth inhibition ([4]; at 11.0 µM): 3%; growth inhibition ([4]; at 33.0 µM): -5%; growth inhibition ([4]; at 100.0 µM): -31%; growth inhibition ([5]; at 1.2 µM): 11%; growth inhibition ([5]; at 3.7 µM): 38%; growth inhibition [5, 17]: 58%; growth inhibition ([5]; at 11.0 µM): 64%; growth inhibition ([5]; at 33.0 µM): 68%; growth inhibition [5, 18]: 79% (active); growth inhibition ([5]; at 50.0 µM): 56.5%; growth inhibition ([5]; at 100.0 µM): 60%; growth inhibition ([6]; at 1.2 µM): -22%; growth inhibition ([6]; at 3.7 µM): -5%; growth inhibition [6, 17]: 7%; growth inhibition ([6]; at 11.0 µM): -12%; growth inhibition ([6]; at 33.0 µM): -18%; growth inhibition [6, 18]: 12%; growth inhibition ([6]; at 50.0 µM): -0.85%; growth inhibition ([6]; at 100.0 µM): -35%; growth inhibition ([7]; at 1.2 µM): -10%; growth inhibition ([7]; at 3.7 µM): -10%; growth inhibition ([7]; at 11.0 µM): -19%; growth inhibition ([7]; at 33.0 µM): -17%; growth inhibition ([7]; at 100.0 µM): -23%; growth inhibition [8, 17]: 24%; growth inhibition [8, 18]: 19%; growth inhibition ([8]; at 50.0 µM): -2.35%; growth inhibition ([9]; at 1.2 µM): -8%; growth inhibition ([9]; at 3.7 µM): -15%; growth inhibition ([9]; at 11.0 µM): -33%; growth inhibition ([9]; at 33.0 µM): -34%; growth inhibition ([9]; at 100.0 µM): -41%; growth inhibition [10, 17]: 21%; growth inhibition [10, 18]: 14%; growth inhibition ([10]; at 50.0 µM): -6.95%; growth inhibition ([11]; at 1.2 µM): -37%; growth inhibition ([11]; at 3.7 µM): -28%; growth inhibition [11, 17]: 14%; growth inhibition ([11]; at 11.0 µM): -34%; growth inhibition ([11]; at 33.0 µM): -47%; growth inhibition [11, 18]: 6%; growth inhibition ([11]; at 50.0 µM): -9.3%; growth inhibition ([11]; at 100.0 µM): -33%; growth inhibition ([12]; at 1.2 µM): -16%; growth inhibition ([12]; at 3.7 µM): -18%; growth inhibition ([12]; at 11.0 µM): -17%; growth inhibition ([12]; at 33.0 µM): -30%; growth inhibition ([12]; at 100.0 µM): -38%; growth inhibition ([13]; at 1.2 µM): -23%; growth inhibition ([13]; at 3.7 µM): -22%; growth inhibition ([13]; at 11.0 µM): -11%; growth inhibition ([13]; at 33.0 µM): -34%; growth inhibition ([13]; at 100.0 µM): -44%; growth inhibition ([14]; at 1.2 µM): -19%; growth inhibition ([14]; at 3.7 µM): -7%; growth inhibition ([14]; at 11.0 µM): 0%; growth inhibition ([14]; at 33.0 µM): 6%; growth inhibition ([14]; at 100.0 µM): 7%; growth inhibition [15, 17]: 16%; growth inhibition [15, 18]: 16%; growth inhibition ([15]; at 50.0 µM): -65.3%; growth inhibition ([16]; at 1.2 µM): -42%; growth inhibition ([16]; at 3.7 µM): -37%; growth inhibition ([16]; at 11.0 µM): -31%; growth inhibition ([16]; at 33.0 µM): -26%; growth inhibition ([16]; at 100.0 µM): -48%
